Experimental data reported in PubChem BioAssay AID1159580 (chemical genetic matrix, 2015).
Values joined by “and” are separate entries in the source; they are usually repeats but may differ in a detail not shown here. Equal entries are not always repeated. In all, about 5,500 compounds went through this assay and about 2,000 (36%) were called active. Not shown: some 18% with an inconclusive outcome. No stated cut-off is given here; in the data, active means normalized growth mostly below about 0.91 (no sharp cut-off); inconclusive means no clear call, values can overlap the other calls; inactive means mostly above about 0.92. Some of the results follow.

Assay: chemical genetic growth profiling, strain panel (AID 1159580);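 further: tested at 20 µM; growth read once vehicle control cultures reached saturation at 30 °C; 1 = growth at the plate median or of vehicle wells; lower values mean less growth of the strain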
Conditions: growth OD

Measured: normalized growth

CN(C)c1nc(N(C)C)nc(N(C)C)n1
inactive: S. cerevisiae deletion strains, locus YKL009W, strain mrt4, active compounds read low 1 | S. cerevisiae deletion strains, locus YKL068W, active compounds read low 1.01 | S. cerevisiae deletion strains, locus YKL085W, strain MDH1 (second series), active compounds read low 1.01 | S. cerevisiae deletion strains, locus YKL085W, strain MDH1, active compounds read low 1.01 | S. cerevisiae deletion strains, locus YKL160W, strain elf1, active compounds read low 0.985 | S. cerevisiae deletion strains, locus YKL190W, strain CNB1, active compounds read low 1.01 | S. cerevisiae deletion strains, locus YKR001C, strain vps1, active compounds read low 1.01 | S. cerevisiae deletion strains, locus YKR026C, strain gcn3, active compounds read low 0.978 | S. cerevisiae deletion strains, locus YKR091W, strain srl3, active compounds read low 0.962 | S. cerevisiae deletion strains, locus YLL001W, strain dnm1, active compounds read low 0.969 | S. cerevisiae deletion strains, locus YLL026W, active compounds read low 0.977 | S. cerevisiae deletion strains, locus YLL041C, strain sdh2, active compounds read low 0.983 | S. cerevisiae deletion strains, locus YLR027C, strain aat2, active compounds read low 0.969 | S. cerevisiae deletion strains, locus YLR039C, strain RIC1, active compounds read low 0.964 | S. cerevisiae deletion strains, locus YLR058C, strain SHM2, active compounds read low 1.01 | S. cerevisiae deletion strains, locus YLR102C, strain apc9, active compounds read low 1.01 | S. cerevisiae deletion strains, locus YLR113W, strain HOG1, active compounds read low 0.948 | S. cerevisiae deletion strains, locus YLR221C, strain rsa3, active compounds read low 0.945 | S. cerevisiae deletion strains, locus YLR258W, strain gsy2, active compounds read low 0.987 | S. cerevisiae deletion strains, locus YLR262C, strain YPT6 (second series), active compounds read low 0.932 | S. cerevisiae deletion strains, locus YLR262C, strain YPT6, active compounds read low 0.986 | S. cerevisiae deletion strains, locus YLR268W, strain sec22, active compounds read low 1.02 | S. cerevisiae deletion strains, locus YLR320W, strain mms22, active compounds read low 0.949 | S. cerevisiae deletion strains, locus YLR330W, strain CHS5, active compounds read low 1.01 | S. cerevisiae deletion strains, locus YLR342W, strain FKS1 (second series), active compounds read low 1 | S. cerevisiae deletion strains, locus YLR342W, strain FKS1, active compounds read low 0.968 | S. cerevisiae deletion strains, locus YLR357W, strain rsc2, active compounds read low 0.978 | S. cerevisiae deletion strains, locus YLR370C, strain arc18, active compounds read low 0.964 | S. cerevisiae deletion strains, locus YLR371W, strain rom2, active compounds read low 1.01 | S. cerevisiae deletion strains, locus YLR384C, strain iki3, active compounds read low 0.951 | S. cerevisiae deletion strains, locus YLR418C, strain cdc73, active compounds read low 1.05 | S. cerevisiae deletion strains, locus YML016C, strain PPZ1, active compounds read low 1.01 | S. cerevisiae deletion strains, locus YML032C, strain rad52, active compounds read low 1.02 | S. cerevisiae deletion strains, locus YML120C, strain ndi1, active compounds read low 0.952 | S. cerevisiae deletion strains, locus YML124C, strain tub3, active compounds read low 1.02 | S. cerevisiae deletion strains, locus YMR058W, strain fet3, active compounds read low 0.969 | S. cerevisiae deletion strains, locus YMR078C, strain ctf18, active compounds read low 1.02 | S. cerevisiae deletion strains, locus YMR125W, strain sto1, active compounds read low 0.97 | S. cerevisiae deletion strains, locus YMR129W, active compounds read low 0.992 | S. cerevisiae deletion strains, locus YMR205C, strain PFK2, active compounds read low 0.945 | S. cerevisiae deletion strains, locus YMR223W, strain ubp8, active compounds read low 1.02 | S. cerevisiae deletion strains, locus YMR231W, strain pep5, active compounds read low 0.979 | S. cerevisiae deletion strains, locus YMR263W, strain SAP30, active compounds read low 1.01 | S. cerevisiae deletion strains, locus YMR307W, strain GAS1, active compounds read low 1.03 and 1.01 | S. cerevisiae deletion strains, locus YNL067W, strain RPL9B, active compounds read low 1 | S. cerevisiae deletion strains, locus YNL071W, strain lat1, active compounds read low 0.982 | S. cerevisiae deletion strains, locus YNL128W, strain TEP1, active compounds read low 1.02 | S. cerevisiae deletion strains, locus YNL153C, strain GIM3, active compounds read low 0.995 | S. cerevisiae deletion strains, locus YNL175C, strain NOP13, active compounds read low 0.992 | S. cerevisiae deletion strains, locus YNL183C, strain NPR1, active compounds read low 0.92 | S. cerevisiae deletion strains, locus YNL197C, strain WHI3, active compounds read low 0.997 | S. cerevisiae deletion strains, locus YNL209W, strain ssb2, active compounds read low 0.978 | S. cerevisiae deletion strains, locus YNL224C, strain SQS1, active compounds read low 0.993 | S. cerevisiae deletion strains, locus YNL233W, strain BNI4, active compounds read low 1 | S. cerevisiae deletion strains, locus YNL248C, strain rpa49, active compounds read low 0.959 | S. cerevisiae deletion strains, locus YNL250W, strain rad50, active compounds read low 1.04 | S. cerevisiae deletion strains, locus YNL271C, strain bni1, active compounds read low 1.02 | S. cerevisiae deletion strains, locus YNL298W, strain CLA4, active compounds read low 1.02 | S. cerevisiae deletion strains, locus YNL307C, strain MCK1, active compounds read low 1.02 | S. cerevisiae deletion strains, locus YNL322C, strain KRE1 (second series), active compounds read low 0.954 | S. cerevisiae deletion strains, locus YNL322C, strain KRE1, active compounds read low 0.996 | S. cerevisiae deletion strains, locus YNR049C, strain mso1, active compounds read low 0.96 | S. cerevisiae deletion strains, locus YNR052C, strain pop2, active compounds read low 1.02 | S. cerevisiae deletion strains, locus YOL006C, strain TOP1, active compounds read low 1 | S. cerevisiae deletion strains, locus YOL012C, strain htz1 0.788 | S. cerevisiae deletion strains, locus YOL147C, strain pex11, active compounds read low 1.02 | S. cerevisiae deletion strains, locus YOR001W, strain rrp6, active compounds read low 0.987 | S. cerevisiae deletion strains, locus YOR061W, strain CKA2, active compounds read low 1.01 | S. cerevisiae deletion strains, locus YOR069W, strain VPS5, active compounds read low 1 | S. cerevisiae deletion strains, locus YOR070C, strain gyp1, active compounds read low 0.984 | S. cerevisiae deletion strains, locus YOR080W, strain dia2, active compounds read low 0.974 | S. cerevisiae deletion strains, locus YOR083W, strain WHI5 (second series), active compounds read low 1.03 | S. cerevisiae deletion strains, locus YOR083W, strain WHI5, active compounds read low 0.956 | S. cerevisiae deletion strains, locus YOR106W, strain vam3, active compounds read low 0.928 | S. cerevisiae deletion strains, locus YOR136W, strain idh2, active compounds read low 1.02 | S. cerevisiae deletion strains, locus YOR144C, strain elg1, active compounds read low 1.01 | S. cerevisiae deletion strains, locus YOR184W, strain ser1, active compounds read low 1.02 | S. cerevisiae deletion strains, locus YOR231W, strain MKK1, active compounds read low 0.962 | S. cerevisiae deletion strains, locus YOR265W, strain rbl2, active compounds read low 0.971 | S. cerevisiae deletion strains, locus YOR270C, strain vph1, active compounds read low 0.953 | S. cerevisiae deletion strains, locus YOR290C, strain snf2, active compounds read low 0.919 | S. cerevisiae deletion strains, locus YOR316C, strain cot1, active compounds read low 1.02 | S. cerevisiae deletion strains, locus YPL051W, strain arl3, active compounds read low 0.979 | S. cerevisiae deletion strains, locus YPL055C, strain LGE1, active compounds read low 1.01 | S. cerevisiae deletion strains, locus YPL078C, strain atp4, active compounds read low 0.975 | S. cerevisiae deletion strains, locus YPL106C, strain sse1, active compounds read low 0.951 | S. cerevisiae deletion strains, locus YPL240C, strain hsp82, active compounds read low 0.974 | S. cerevisiae deletion strains, locus YPL256C, strain CLN2, active compounds read low 0.975 | S. cerevisiae deletion strains, locus YPR119W, strain clb2, active compounds read low 1.01 | S. cerevisiae deletion strains, locus YPR141C, strain kar3, active compounds read low 1.02 | S. cerevisiae deletion strains, locus YPR163C, strain tif3, active compounds read low 1.02 | S. cerevisiae deletion strains, locus YPR167C, strain met16, active compounds read low 1.01 | S. cerevisiae deletion strains, strain wtn01, active compounds read low 1.02 | S. cerevisiae strains, strain wild type, active compounds read low 1.01
